One assay relates to Klebsiella pneumoniae. The following applies: Concentration 32 ug.mL-1;; ASSAY_TEST Inhibition of Bacterial Growth; detection method Absorption (OD600); MEDIA CAMHB; plate type 384well; NBS; CORNING #3640; time 18 hr.
For the next assay, the system named is Candida albicans. The following applies: Concentration 32 ug.mL-1; ASSAY_TEST Inhibition of Fungal Growth; detection method Absorption (OD530).
For another assay, the system named is Cryptococcus neoformans. The following applies: Concentration 32 ug.mL-1; ASSAY_TEST Inhibition of Fungal Growth; detection method Resazurin; Absorption (OD600-OD570); plate type 384well; NBS; CORNING #3640.

Measured potencies and affinities stand elsewhere.

This is an account of results in ChEMBL document CHEMBL4513146, “CO-ADD screening of Karazin Kharkiv National University (Ukraine) compounds”.

As for `COc1cccc(-n2ccn3c(SCC(=O)c4ccc(C)cc4C)nnc3c2=O)c1`, the Inhibition (usually the relative decrease from the control value, in per cent) in the assay on Klebsiella pneumoniae is on record as 16.45%; in the assay on Candida albicans, 4.51%; in the assay on Cryptococcus neoformans, -10.37%.
For `O=c1c2nn(Cc3ccccc3F)c(=O)n2ccn1-c1ccccc1`, the Inhibition in the assay with Klebsiella pneumoniae is given as 4.89%; in the assay with Candida albicans, 1.22%; in the assay with Cryptococcus neoformans, -10.1%.
Take `Cc1ccc(-c2ccc3nn(CC(=O)Nc4ccc(C#N)cc4)c(=O)n3n2)cc1C`: the Inhibition with Klebsiella pneumoniae is listed as 8.41%; with Candida albicans, 3.47%; in the assay with Cryptococcus neoformans, -12.02%.
With `Cc1cccc(Oc2nc3ccccc3n3c(=O)n(CC(=O)NCc4ccco4)nc23)c1C`, the Inhibition in the assay with Klebsiella pneumoniae was 3.72%; with Candida albicans, 36.74%; with Cryptococcus neoformans it was -27.2%.
Turning to `C=Cc1ccc(CN(c2cccc(Cl)c2)S(=O)(=O)c2cccn3c(C)nnc23)cc1`, the Inhibition is 6.94% in the assay on Klebsiella pneumoniae, 1.33% with Candida albicans and -16.09% with Cryptococcus neoformans.
With `O=C(CSc1nnc2c(=O)n(-c3ccc(F)cc3)ccn12)NCC1CCCO1` (stereo not given), the Inhibition with Klebsiella pneumoniae is given as 7.61%; with Candida albicans, 4.29%; in the assay with Cryptococcus neoformans, -18.42%.
For `CCc1nnc2c(S(=O)(=O)N(Cc3cccc(F)c3)c3ccc(C)c(C)c3)cccn12`, the values for the Inhibition in the assay with Klebsiella pneumoniae, in the assay with Candida albicans and in the assay with Cryptococcus neoformans were 12.58%, 3.78% and -9.15%, respectively.
In the case of `Cc1cc(C)cc(Oc2nc3ccccc3n3c(=O)n(CC(=O)Nc4ccc5c(c4)OCO5)nc23)c1`, the Inhibition was 6.8% in the assay with Klebsiella pneumoniae, 46.24% in the assay on Candida albicans and -19.74% with Cryptococcus neoformans.
The corresponding values for `CC(C)Cn1c(=O)c2sccc2n2c(=O)n(CC(N)=O)nc12` are -1.97%, -1.59% and -19.03%.
Take `Cc1ccc(-c2cc3c4nn(CC(=O)Nc5ccc(Br)cc5)c(=O)n4ccn3n2)cc1C`: the Inhibition in the assay on Klebsiella pneumoniae is on record as -3.52%; in the assay with Candida albicans, 9.45%; in the assay on Cryptococcus neoformans it was -8.46%.
For the molecule `COc1ccccc1Cn1c(=O)c2sccc2n2c(=O)n(CC(=O)c3ccc(C)cc3C)nc12`, the results for the Inhibition with Klebsiella pneumoniae, with Candida albicans and with Cryptococcus neoformans were 4.01%, 8% and -26.25%, respectively.
Take `CCc1ccc(N(Cc2ccc(C)cc2)S(=O)(=O)c2cccn3c(CC)nnc23)cc1`: the results for the Inhibition in the assay with Klebsiella pneumoniae, in the assay with Candida albicans and in the assay on Cryptococcus neoformans were 2.26%, 5.38% and -7.79%, respectively.
`CC(C)(C)Sc1ccc2nn(CC(=O)NCc3ccc(Cl)cc3)c(=O)n2n1`: the Inhibition in the assay with Klebsiella pneumoniae is 10.39%; in the assay with Candida albicans, 0.88%; with Cryptococcus neoformans, -9.66%.
As for `CCCCc1ccc(NC(=O)Cn2c(=O)c3nnc(CCC)n3c3ccccc32)cc1`, the Inhibition with Klebsiella pneumoniae is recorded as 6.31%; with Candida albicans it was 4.08%; in the assay on Cryptococcus neoformans it was -20.48%.
On to `COc1cc(OC)c(NC(=O)Cn2nc3c(SC4CCCCC4)nccn3c2=O)cc1Cl`, for which the Inhibition with Klebsiella pneumoniae is on record as 9.62%; in the assay with Candida albicans it was 7.28%; in the assay on Cryptococcus neoformans, -20.84%.
Consider `CCN(C(=O)CSc1nnc2c3cc(-c4ccc(OC)cc4)nn3ccn12)c1ccccc1`, for which the results for the Inhibition in the assay with Klebsiella pneumoniae, in the assay on Candida albicans and in the assay on Cryptococcus neoformans were 4.95%, 2.01% and -1.74%, respectively.
The corresponding values for `C=Cc1ccc(CN(c2ccc(F)cc2)S(=O)(=O)c2ccc3nnc(C)n3c2)cc1` are 5.5%, 1.83% and -7.48%.
Regarding `Cc1cc2nn(CC(=O)NC(C)C)c(=O)n2c(-c2ccc(C(F)(F)F)cc2)n1`, the Inhibition in the assay with Klebsiella pneumoniae is given as 3.27%; in the assay on Candida albicans, 1.65%; with Cryptococcus neoformans, -4.89%.
The matching figures for `COc1cccc(Cn2nc3c(=O)n(-c4cccc(Cl)c4C)ccn3c2=O)c1`: -11.12%, 6.64% and -14.85%.
The corresponding values for `CCC(C)NC(=O)Cn1nc2ccc(SCc3ccc(Cl)cc3)nn2c1=O` (stereo not given) are 12.21%, 3.51% and -20.85%.
Regarding `O=C(CCc1nnc2c(N3CCCCC3)nc3ccccc3n12)NCc1ccc2c(c1)OCO2`, the Inhibition in the assay with Klebsiella pneumoniae is 14.18%; in the assay on Candida albicans it was 10.16%; in the assay with Cryptococcus neoformans, -25.55%.
The matching figures for `Cc1ccc(F)cc1NC(=O)CSc1nc2ccccc2n2c(C(C)C)nnc12`: 9.62%, 0.82% and -18.14%.
As for `Cc1ccc(NC(=O)Cn2nc3c(N4CCOCC4)nccn3c2=O)cc1Cl`, the Inhibition is given as 6.31% in the assay with Klebsiella pneumoniae, 3.12% in the assay on Candida albicans and -5.46% in the assay on Cryptococcus neoformans.
On to `CCOC(=O)c1ccc(NC(=O)Cn2nc3ccc(C(=O)Nc4cccc(C)c4)cn3c2=O)cc1`, for which the Inhibition in the assay on Klebsiella pneumoniae is reported as 6.83%; with Candida albicans, 1.34%; with Cryptococcus neoformans, -36.79%.
Regarding `CCOC(=O)c1cccc(NC(=O)CSc2nnc3ccc(C(=O)Nc4cccc(F)c4)cn23)c1`, the values for the Inhibition in the assay on Klebsiella pneumoniae, in the assay with Candida albicans and with Cryptococcus neoformans were 3.6%, 0.96% and -5.2%, respectively.
On to `COc1cc(OC)c(NC(=O)Cn2nc3ccc(SC4CCCCC4)nn3c2=O)cc1Cl`, for which the Inhibition in the assay on Klebsiella pneumoniae is reported as 10.6%; with Candida albicans, 29.07%; with Cryptococcus neoformans, -6.25%.
Take `O=C(Cn1nc2c(Sc3ccccc3)nccn2c1=O)Nc1cc(F)ccc1F`: the Inhibition in the assay with Klebsiella pneumoniae is given as -2.16%; with Candida albicans it was 0.26%; in the assay with Cryptococcus neoformans it was -12.37%.
Regarding `CCOc1ccc(NC(=O)Cn2nc3ccc(SCc4ccc(Cl)cc4)nn3c2=O)cc1`, the Inhibition in the assay with Klebsiella pneumoniae is 7.43%; with Candida albicans, 15.3%; in the assay with Cryptococcus neoformans it was -13.71%.
The corresponding values for `COc1ccc(OC)c(NC(=O)Cn2nc3c4cc(-c5ccc(F)cc5)nn4ccn3c2=O)c1` are 1.37%, 3.04% and -6.46%.
On to `CSc1cccc(NC(=O)Cn2nc3ccc(C(=O)NCc4ccccc4)cn3c2=O)c1`, for which the figures for the Inhibition with Klebsiella pneumoniae, in the assay with Candida albicans and with Cryptococcus neoformans were 7.41%, 7.13% and -20.24%, respectively.
